Most compounds without a hit are left out; they make up all but 1.8% or so of the library.
GCN5L2 inh = inhibitors of human GCN5L2 histone acetyltransferase; AID 504327; Q92830; 390,000 compounds, 0.21% hits; Potency, µM (top dose mostly 58.9 µM), without a hit: at the top dose activity change, negative = inhibition, hits mostly inhibitors; GCN5L2 HAT assay, ThioGlo1 CoA-SH fluorescence
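Enzyme at 20nM final was mixed with library compounds for 15 min at room temperature. Peptide H3(1-25) at 75uM, acetyl-CoA at 70uM and ThioGlo1 at 50uM were then added. Plates were read immediately and after 20 min (Ex340nm/Em540nm).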
TrxR1 inh = rat TrxR1 inhibition | Potency, µM (titrated, usually from 114 µM), inactives show at the highest dose activity change, negative = inhibition, hits mostly inhibitors | O89049 | recombinant rTrxR1, NADPH fluorescence consumption, selenite substrate | 390,000 compounds, 1% hits | AID 588453; further: nearly all actives have a fitted effect of over 65% in size
Target sequence (O89049 whole entry, looked up): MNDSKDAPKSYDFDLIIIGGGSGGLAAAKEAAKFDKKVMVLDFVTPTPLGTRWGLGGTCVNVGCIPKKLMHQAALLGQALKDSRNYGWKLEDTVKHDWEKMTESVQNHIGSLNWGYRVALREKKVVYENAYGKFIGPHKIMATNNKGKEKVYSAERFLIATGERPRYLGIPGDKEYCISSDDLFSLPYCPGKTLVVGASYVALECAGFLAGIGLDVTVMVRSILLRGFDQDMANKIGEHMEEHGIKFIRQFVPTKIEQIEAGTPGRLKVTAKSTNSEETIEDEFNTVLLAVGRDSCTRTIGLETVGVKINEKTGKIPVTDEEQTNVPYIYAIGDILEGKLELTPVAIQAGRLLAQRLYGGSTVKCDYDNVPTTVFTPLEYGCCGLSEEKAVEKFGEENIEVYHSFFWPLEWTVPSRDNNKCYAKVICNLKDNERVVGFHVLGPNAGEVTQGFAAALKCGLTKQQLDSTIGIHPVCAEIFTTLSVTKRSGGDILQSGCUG
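Rat TrxR1 (90 nM in the dispensed reagent) was pre-reduced with 400 uM NADPH for 5 min at room temperature, then incubated with compound for 15 min. After 400 uM selenite was added, NADPH fluorescence (Ex 340/Em 450 nm) was followed for 8 min.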
TrxR1 substrate = is turned over as a substrate by rat TrxR1. 390,000 compounds, 0.01% hits. Potency, µM (doses to about 114 µM), without a hit: at the highest dose activity change, negative = substrate turnover. purified TrxR1 substrate turnover, NADPH consumption readout. AID 588456. O89049; further: nearly all actives have a fitted effect of over 50% in size
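Rat TrxR1, dispensed at 90 nM, was prereduced with 400 uM NADPH (final) for 5 min at ~22 deg C, then incubated with compound 15 min before 400 uM selenite. A first-read NADPH fluorescence drop versus no-compound background flagged substrates.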
VDR inhibitor = vitamin D3 receptor (human) inhibition. VDR-SRC2-3 peptide fluorescence polarization, 2 h. Potency, µM, without a hit: max response, negative = inhibition, actives largely listed as inhibitors. P11473. 400,000 compounds, 0.93% hits
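Signal is fluorescence polarization, reporting how far test compounds block the interaction of VDR with the SRC2-3 coregulator peptide after a 2 h room-temperature incubation.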
Starred values were filed as active, the others as inactive; ! = a repeat was not active; [ ] = another dose, or the depositor's remark. The call rests on the fitted dose curve; in most records, active means well fitted curve in the direction sought with a large enough effect; inconclusive means small, poorly fitted or top-dose-only effect, or another doubt; inactive means no such curve, though single readings can be large; an effect the other way counts as inactive or inconclusive. On the % scale 0 is the no-effect control and ±100 the full control effect; potency means the concentration at half of the fitted maximal effect.

`CC(=O)Nc1sc(N/N=C\c2ccc(O)cc2)nc1-c1cccs1` gave GCN5L2 inh -4%, TrxR1 inh 4%, TrxR1 substrate -1% and VDR inhibitor -23%.
For COc1c(C2=CC(=O)N(C)C2=O)c2c(n1C)C(=O)c1ccccc1C2=O the results were VDR inhibitor 13µM*.
Screening Cc1ccc(-c2nc(CS(=O)CC(=O)NCc3ccc(Cl)cc3)c(C)o2)cc1 (configuration not stated) returned GCN5L2 inh -1%, TrxR1 inh -10%[57.1 µM], TrxR1 substrate 6%[57.1 µM] and VDR inhibitor -11%.
For CC1C/C(=C/c2ccccn2)C(=O)/C(=C/c2ccccn2)C1 (configuration not stated) the results were GCN5L2 inh 2%, TrxR1 inh inconclusive, TrxR1 substrate 5%[57.1 µM] and VDR inhibitor 28µM*.
COc1ccc(C2CC(=O)N3CN(C4CCCCC4)CSC3=C2C#N)cc1 (configuration not stated) was read as GCN5L2 inh 25µM*, TrxR1 inh inconclusive, TrxR1 substrate -18% and VDR inhibitor 45µM*.
For O=C1CSC(=S)N1/N=C/c1c(F)cccc1F the results were GCN5L2 inh 0%, TrxR1 inh inconclusive, TrxR1 substrate 9% and VDR inhibitor -2%.
For CC(C)C(NC(=O)C12CC3CC(CC(C3)C1)C2)C(=O)NC1=NCCS1 (configuration not stated) the results were GCN5L2 inh -22%.
Screening CC(=O)C1=C(C)N=c2s/c(=C/c3ccc4c(c3)OCO4)c(=O)n2C1c1ccc(N(C)C)cc1 (configuration not stated) returned TrxR1 inh -13%, TrxR1 substrate -2% and VDR inhibitor 32µM*.
CCCC[C@@H](C)/C=C(C)/C=C(\C)C(=O)NC1=C[C@@](O)(/C=C/C=C/C=C/C(=O)NC2=C(O)CCC2=O)[C@@H]2O[C@@H]2C1=O was read as GCN5L2 inh inconclusive and VDR inhibitor 2.2µM*.
Screening Cc1cc(Br)ccc1NC(=O)COC(=O)c1ccccc1OCC(=O)N(C)C returned TrxR1 inh 16% and TrxR1 substrate 3%.
Screening O=C(CCN1CCc2ccccc2C1)c1ccc2c(c1)OCCO2 returned GCN5L2 inh -3%, TrxR1 inh 0.56µM*, TrxR1 substrate 0% and VDR inhibitor inconclusive.
`COc1ccccc1-c1nccc(Nc2ccc(F)cc2)n1` gave GCN5L2 inh -18% and VDR inhibitor 50µM*.
Screening COC(=O)CCSc1cc(NCCCOC(C)=O)c([N+](=O)[O-])c2nonc12 returned TrxR1 inh 3.2µM*, TrxR1 substrate -15% and VDR inhibitor -27%.
Screening Cc1nnc(NC(=O)CSc2ccc(-c3ccco3)nn2)s1 returned GCN5L2 inh inconclusive, TrxR1 inh 18µM*, TrxR1 substrate 10% and VDR inhibitor inconclusive.
c1ccc(Cn2nnnc2C(c2ccncc2)N2CCOCC2)cc1 (configuration not stated) was read as GCN5L2 inh 3%, TrxR1 inh -5%, TrxR1 substrate 1% and VDR inhibitor 7%.
COc1cc(OC)c(C2CC(=O)N3CN(c4ccc(C)cc4)CSC3=C2C#N)cc1OC (configuration not stated) was read as GCN5L2 inh inconclusive, TrxR1 inh inconclusive, TrxR1 substrate -3% and VDR inhibitor 45µM*.
OCCOC[C@H]1O[C@H](OCCO)[C@H](OCCO)[C@@H](OCCO)[C@@H]1OCCO (tested in a mixture with another compound) was read as GCN5L2 inh 1% and VDR inhibitor -2%.
`CCOc1ccc(N2C(=O)C(Cl)=C(N3CCOCC3)C2=O)cc1` gave GCN5L2 inh -11%, TrxR1 inh 7%[57.1 µM], TrxR1 substrate 5%[57.1 µM] and VDR inhibitor 28µM*.
`Cc1cccc(NC(=O)CSc2nc3ccccc3nc2N2CCC(C)CC2)c1` gave GCN5L2 inh 2%, TrxR1 inh 24%, TrxR1 substrate 4% and VDR inhibitor -1%.
For O=C1C=CC(=O)N1c1ccc2c(c1)C(NC(=O)C(F)(F)F)c1ccccc1-2 (configuration not stated) the results were TrxR1 inh 1.8µM*, TrxR1 substrate 4% and VDR inhibitor 45µM*.
COc1ccc(CCNC(=O)C2CC(=O)N(c3ccc(C)cc3)C2)cc1OC (configuration not stated) was read as GCN5L2 inh -4%, TrxR1 inh 28%, TrxR1 substrate 13% and VDR inhibitor -4%.
Screening COc1ccc(CN(Cc2ccco2)C(=O)COc2ccc(Cl)cc2C)cc1 returned GCN5L2 inh -11%, TrxR1 inh 6%, TrxR1 substrate -11% and VDR inhibitor 8%.
Screening O=C(c1ccccc1)c1ccccc1NC(=O)c1ccccc1C(=O)O returned GCN5L2 inh -8%, TrxR1 inh 1%, TrxR1 substrate -1% and VDR inhibitor 8%.
CCOC(=O)c1sc2nc(C3CC3)cc(-c3ccc(OC)cc3)c2c1N was read as GCN5L2 inh inconclusive, TrxR1 inh 50µM*, TrxR1 substrate 150% and VDR inhibitor 10%.
Cc1ccc2c(c1)c(=O)c1ccccc1n2CCCC(=O)Nc1ccc(C)c(F)c1 was read as GCN5L2 inh -14%, TrxR1 inh 12%, TrxR1 substrate 48% and VDR inhibitor 5%.
Screening O=C(O)COc1ccc(/C=C/C(=O)c2ccc3ccccc3c2)cc1 returned GCN5L2 inh -7%, TrxR1 inh -18%[57.1 µM], TrxR1 substrate -10% and VDR inhibitor 28µM*.
`Cc1cccc(N2CCN(C(=O)Cn3sc4nc(C)cc(C)c4c3=O)CC2C)c1` (configuration not stated) gave GCN5L2 inh inconclusive, TrxR1 inh -41%, TrxR1 substrate 3%[57.1 µM] and VDR inhibitor 16µM*.
`Cc1cc(O)c(C(c2ccc(F)cc2)N2CCN(c3ccccc3)CC2)c(=O)n1Cc1ccco1` (configuration not stated) gave GCN5L2 inh -12%, TrxR1 inh inconclusive, TrxR1 substrate 5%[57.1 µM] and VDR inhibitor -13%.
For Cc1cc(=O)oc2c(O)c(O)ccc12 the results were GCN5L2 inh inconclusive, TrxR1 inh 2%, TrxR1 substrate 2% and VDR inhibitor 71µM*!.
COC1C(O)C(CO)OC1n1cnc2c(=O)[nH]c(N)nc21 (configuration not stated) was read as GCN5L2 inh -26% and VDR inhibitor 14%.
For CC(=O)N1CCN(c2ccc(NC(=O)c3cccc(OCc4ccccc4)c3)cc2)CC1 the results were GCN5L2 inh -3%, TrxR1 inh 1%, TrxR1 substrate 3% and VDR inhibitor -12%.
Screening CC[C@@]1(c2cccc(C)c2)C(=O)N(C(=O)OC)N1C(=O)OC returned GCN5L2 inh 1%, TrxR1 inh 2µM*, TrxR1 substrate 4% and VDR inhibitor inconclusive.
Screening O=C1CN(C(=O)c2ccc(S(=O)(=O)N3CCCCC3)cc2)C(c2ccc(F)cc2)c2cc(Cl)ccc2N1 (configuration not stated) returned GCN5L2 inh -9%, TrxR1 inh 20%, TrxR1 substrate 12%[2.29 µM] and VDR inhibitor -18%.
For CCOC(=O)c1ccc(NC(=O)C(CC)Sc2nnc3c4ccccc4n(C)c3n2)cc1 (configuration not stated) the results were GCN5L2 inh 0%, TrxR1 inh 14%, TrxR1 substrate 2% and VDR inhibitor 0%.

Source: PubChem BioAssay
